What all share (test): NCI-60 one-dose screen, 48 h (100 = growth as untreated, 0 = no growth, -100 = all killed)
Conditions in all cases: 10 µM unless noted

For test [1], the system named is NCI-H23 lung.
Test [2] has as its system NCI-H226 lung.
Test [3] relates to NCI-H322M lung.
Test [4] has as its system HOP-62 NSCLC.
Test [5] deals with NCI-H460 lung.
Test [6] relates to HOP-92 NSCLC.
The subject of test [7] is NCI-H522 lung.
The test system of test [8] is A549/ATCC NSCLC.
In test [9] the test system is 786-0 renal.
Test [10] relates to COLO 205 colon.
Test [11] deals with DU-145 prostate.
The subject of test [12] is K-562 leukemia.
The test system of test [13] is MALME-3M melanoma.
Test [14] has as its system MDA-MB-231 breast.
In test [15] the test system is RXF 393 renal.
Test [16] has as its system SF-268 CNS.
Test [17] has as its system SF-295 CNS.
In test [18] the test system is SF-539 CNS.
Test [19] deals with UACC-257 melanoma.
The subject of test [20] is M14 melanoma.

The panel holds about 83,000 compounds, 20% with a hit somewhere; the sample as a whole holds those more often.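 Percent growth is the endpoint: 0 to 100 indicates growth inhibition (40 means 60% inhibition), 0 means no net growth, and negative values indicate cell death.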 Values without a mark were called inactive. Activity calls are given as the source filed them. How the source made its calls: active means growth percent below 10; inactive means the rest.

With `COc1cccc(C(Cc2ccccc2)Nc2ccccc2)c1OC` (stereo not given), the growth is 92.1% in test [1]; 91.3% in test [2]; 101% in test [3]; 92.6% in [4]; 101% in test [5]; 77.5% in test [6]. For the same compound, the growth is 65.6% in test [7]; 81.4% in [8]; 95.5% in test [9]; 105% in [10]; 109% in [11]; 90.4% in [12]. Besides, the growth in [13] was 98.9%; in test [14], 97.4%; in test [15], 109%; in test [16], 101%; in test [17], 99.6%; in test [18], 104%. Further, the growth is 91% in test [19] and 97.2% in test [20].
As to `CCCCCCOc1ccc(C(=N)N(CCCC)CCCC)c2ccccc12`, the growth in [1] was -94.6% (active); in test [2], -70.5% (active); in [3], -93.6% (active); in test [4], -89% (active); in test [5] it was -57.7% (active); in test [6] it was -81.7% (active). Moreover, the growth in test [7] is -84.6% (active); in test [8], -83.1% (active); in test [9] it was -94% (active); in [10], -79.9% (active); in test [11] it was -92.4% (active); in test [12], -42.3% (active). Also, the growth is -82.7% (active) in test [13]; -89.7% (active) in test [14]; -94.5% (active) in [15]; -84.4% (active) in test [16]; -89.1% (active) in [17]; -92.8% (active) in [18]. Also, the growth in [19] was -85.5% (active); in test [20] it was -96.1% (active).
As to `CCSc1ccc2c(c1)N(CCCN1CCN(C)CC1)c1ccccc1S2`, the growth is 74.2% in test [1]; 90.5% in [2]; 73.1% in [3]; 69.8% in test [4]; 9.17% (active) in test [5]; 20.3% in test [6]. Also, the growth in test [7] was 70.3%; in test [8] it was 53.6%; in [9], 43.2%; in [10] it was -62.1% (active); in [11], 56.3%; in [12], -20.9% (active). Moreover, the growth is -61.6% (active) in [13]; 16.5% in [14]; 18.6% in test [15]; 55.8% in [16]; 35.4% in [17]; 63.2% in test [18]. Further, the growth is -69.8% (active) in test [19] and -86.9% (active) in [20].
`CC(Oc1ccc(C(=O)NS(=O)(=O)C(C)(C)C)cc1C(F)(F)F)c1ccc(Oc2ccccc2)cn1` (stereo not given): the growth was 83.8% in [1]; 81.5% in test [2]; 88.3% in test [3]; 78.2% in test [4]; 96.9% in [5]; 73.1% in [6]. Besides, the growth in [7] is 17.2%; in [8], 94.5%; in test [9], 77.7%; in test [10], 77.1%; in test [11], 97%; in [12], 34.7%. Further, the growth is 59.4% in test [13]; 81% in [14]; 65.8% in test [15]; 67.8% in [16]; 55.9% in test [17]; 76% in test [18]. The growth is 78.9% in test [19] and 57.3% in [20].
On to `Nc1cc(N)c2cccnc2c1O`, for which the growth in test [1] was 35.5%; in test [2], 89.8%; in test [3], 78%; in [4], 69.5%; in test [5], 15.2%; in test [6], 72.3%. The growth is 67.2% in [7]; 63% in [8]; 89.8% in [9]; 102% in [10]; 72.7% in test [11]; 37.5% in test [12]. In addition, the growth in test [13] was 85%; in test [14] it was 78.6%; in test [15] it was 74.9%; in test [16] it was 83.4%; in test [17] it was 63.2%; in [18], 66.1%. In addition, the results for the growth in test [19] and in [20] were 76.1% and 76.5%, respectively.
Consider `C=C(C)[C@@H]1CC[C@]2(C(=O)O)CC[C@]3(C)[C@H](CC[C@@H]4[C@@]5(C)C[C@@H](CC#Cc6ccc(Br)cc6)C(=O)C(C)(C)[C@@H]5CC[C@]43C)[C@@H]12`, for which the growth in test [1] was 31.2%; in [2], 17.3%; in [3], 65.7%; in test [4] it was 52.3%; in [5], 42.3%; in [6], 65.8%. The growth was 17.3% in test [7]; 33.1% in test [8]; 63.1% in test [9]; 69.1% in test [10]; 40% in test [11]; 42.8% in test [12]. Also, the growth is -19.9% (active) in test [13]; 0.351% (active) in test [14]; 52.6% in [15]; 72.1% in test [16]; 58.9% in [17]; 61.1% in test [18]. Besides, the growth is 52.7% in [19] and 5.57% (active) in test [20].
Consider `C#CCNC(=O)[C@H](Cc1ccccc1)NC(=O)[C@]12CC[C@@H](C(=C)C)[C@@H]1[C@H]1CC[C@@H]3[C@@]4(C)Cc5c([nH]c6ccccc56)C(C)(C)[C@@H]4CC[C@@]3(C)[C@]1(C)CC2`, for which the growth in test [1] is 94.9%; in [2] it was 90.2%; in test [3], 93.9%; in [4] it was 95.2%; in test [5] it was 104%; in [6], 69.7%. Also, the growth in test [7] was 87.9%; in [8], 84.7%; in test [9], 87.8%; in [10], 97.8%; in test [11] it was 101%; in test [12] it was 83.9%. The growth was 113% in [13]; 97.7% in test [14]; 93.9% in [15]; 92.6% in test [16]; 96.6% in [17]; 102% in test [18]. The growth was 96.7% in [19] and 96.4% in test [20].

These data come from PubChem BioAssay (NCI).
